Compound activity (PubChem)
mTORC1 inh = reduces mTORC1 signaling in Tsc2 and p53 null MEF cells. Tsc2-/- p53-/- MEF, phospho-rpS6 immunofluorescence/PI, 24 h. Potency, µM (top dose mostly 38.3 µM), inactives show at the highest dose activity change, negative = inhibition, actives largely listed as inhibitors. hit rate 0.78% among 44,000. AID 493208;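 note: plate controls were DMSO for no effect and rapamycin for full effect; nearly all actives have a fitted effect of over 50% in size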
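Read-out: phospho-S6 Alexa-488 intensity over PI intensity per well, scored as % active cells using thresholds from rapamycin (7.5 nM) and DMSO controls. Tsc2-/-, p53-/- MEFs exposed to compound for 24 h; PI cell count recorded as viability.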
PMP22 txn = modulates PMP22 transcription in S16 Schwann cells. S16 Pmp22-F2sN Schwann cells, FLuc/NLuc coincidence luminescence, 24 h. Potency, µM (doses to about 57.5 µM), for the others: at the highest dose activity change, negative = inhibition, most hits filed as inhibitors. hit rate 2% among 43,000. AID 1508649; active = clear falling dose curves in both reporters; inconclusive = both reporters move, but less clearly or upward; inactive = either reporter flat; the % is the NLuc reporter signal; note: % is set by controls: 0 for no effect and ±100 for the full control effect
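S16(c9) Schwann cells with FLuc/NLuc coincidence reporter in the Pmp22 3' UTR; compounds pin-transferred, 24 h at 37C. Dual-luciferase read: FLuc first, then NLuc after Stop&Glo, each 10 min at room temperature.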
S16 viability = toxic to S16 Pmp22-F2sN Schwann cells; Potency, µM (doses to about 57.5 µM), for inactives: at the highest dose activity change, negative = cytotoxicity, usual class: cytotoxic; S16 Pmp22-F2sN Schwann cells (luciferase reporters placed in the Pmp22 gene) viability, CellTiter-Glo, 24 h; hit rate 0.48% among 43,000; AID 1508642; note: % is set by controls: 0 for no effect and ±100 for the full control effect; nearly all actives have a fitted effect of over 65% in size
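Rat S16 Schwann reporter line, 24 h treatment with library compounds delivered at 23 nL per well. Cell viability by CellTiter-Glo luminescence.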
HTT-AS promoter = activators of huntingtin-antisense promoter activity; HEK293 HTT-AS promoter firefly luciferase reporter, 24 h; response scale: percent change from vehicle, -100% = no light; Potency, µM (titrated, usually from 57.5 µM), without a hit: at the highest dose activity change, positive = activation, hits mostly activators; hit rate 0.24% among 48,000; AID 1508624; note: nearly all actives have a fitted effect of over 55% in size
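Luminescence was read after Dual-Glo reagent and a 10 min room-temperature incubation. Values were normalized to vehicle (0% activity) and zero RLU (-100% activity). Reporter HEK293 cells had been exposed to compounds (up to 57.5 uM final) for 24 h.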
FH mod = Identification of activators of human fumarate hydratase by quantitative high-throughput screening | hit rate 0.22% among 54,000 | FH coupled MDH/diaphorase resazurin fluorescence, 15 min | Potency, µM (titrated, usually from 79.9 µM), for inactives: at the highest dose activity change, negative = inhibition, hits mostly inhibitors; note: % is set by controls: 0 for no effect and ±100 for the full control effect; the screen sought activators but most active calls are inhibition curves; nearly all actives have a fitted effect of over 45% in size
Target sequence (P07954 whole entry, looked up): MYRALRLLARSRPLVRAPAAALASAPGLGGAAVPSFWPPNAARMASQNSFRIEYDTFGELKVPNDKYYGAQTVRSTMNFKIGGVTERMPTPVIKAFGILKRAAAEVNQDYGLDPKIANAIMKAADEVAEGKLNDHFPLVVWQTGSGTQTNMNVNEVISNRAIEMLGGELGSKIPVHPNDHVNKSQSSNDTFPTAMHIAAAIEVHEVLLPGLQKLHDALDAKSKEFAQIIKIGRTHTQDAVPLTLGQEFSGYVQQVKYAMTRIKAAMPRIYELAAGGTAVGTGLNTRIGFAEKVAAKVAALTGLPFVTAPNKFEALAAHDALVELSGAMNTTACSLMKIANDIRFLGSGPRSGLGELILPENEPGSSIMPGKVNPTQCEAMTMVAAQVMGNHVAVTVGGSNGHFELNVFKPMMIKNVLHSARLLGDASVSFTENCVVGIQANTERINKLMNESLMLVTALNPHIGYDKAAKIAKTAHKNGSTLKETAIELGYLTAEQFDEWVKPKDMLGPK
HTT promoter inh = inhibits huntingtin promoter activity; hit rate 0.93% among 48,000; Potency, µM (series often up to 57.5 µM), without a hit: at the top dose activity change, negative = inhibition, actives largely listed as inhibitors; HEK293 HTT promoter firefly luciferase reporter, 24 h; note: nearly all actives have a fitted effect of over 50% in size
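HEK293 Fluc reporter, 2,500 cells/well, 24 h pre-culture; cpds up to 57.5 uM final, 24 h 37 degrees C; Dual-Glo, 10 min RT; normalized vehicle = 0%, zero RLU = -100%.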
* marks the source's active call; other numbers are inactive results; ? = inconclusive; nt = not tested or not shown; [ ] = another dose, or the depositor's remark. The list is not random: actives were taken first. Their share in the collection is about 3.3%. Unless noted, calls come from the whole dose curve; as a rule, active = well fitted curve in the direction sought with a large enough effect; inconclusive = small, poorly fitted or top-dose-only effect, or another doubt; inactive = no such curve, though single readings can be large; an effect the other way counts as inactive or inconclusive. Potency is the fitted concentration of half-maximal effect.

SMILES | mTORC1 inh | PMP22 txn | S16 viability | HTT-AS promoter | FH mod | HTT promoter inh
Cc1cccc(N2CCN(C(=O)C3CCN(S(=O)(=O)c4c(C)noc4C)CC3)CC2)c1C | -5.4% | -6.6% | 1.9% | -38.3% | -6.6% | 14.1µM*
O=C(Nc1cccc(Cl)c1)c1ccc(F)c(S(=O)(=O)N2CCC3(CC2)OCCO3)c1 | -2.9% | -17.7% | -24.0% | -22.9% | -18.8% | ?
O=C(/C=C/c1cccnc1)c1ccncc1 | nt | nt | nt | nt | 3.8% | nt
CC1(C)CC[C@]23CO[C@@]4(CCC5[C@@]6(C)CC[C@H](O[C@@H]7OC[C@H](O[C@@H]8O[C@H](CO)[C@@H](O)[C@H](O)[C@H]8O[C@@H]8OC[C@@H](O)[C@H](O)[C@H]8O)[C@H](O)[C@H]7O)[C@@](C)(CO)C6CC[C@@]5(C)[C@]4(C)CC2=O)[C@@H]3C1 (some centres undefined) | nt | nt | nt | nt | -0.1%[20.6 µM] | nt
CCN1C(=O)c2cccc3c(S(=O)(=O)Nc4ccc(O)c(C(=O)O)c4)ccc1c23 | -2.4% | -7.8% | -2.9% | -4.1% | 31.6µM* | -0.3%
COC(=O)c1c(-c2ccc(Cl)cc2)noc1N1CCN(c2ccc(C(C)=O)cc2)CC1 | -15.1% | 2.67µM* | ? | -1.1% | -7.1% | 8.8%
Cc1c(C(=O)OC2CCCCCC2)[nH]c2c1C(=O)CC(c1ccccc1)C2 (centres undefined) | -20.9% | ? | -3.3% | -25.3% | 1.3% | ?
COCCOc1cnc2ccn([C@H](C)c3nnc4c(F)cc(-c5cnn(C)c5)cn34)c(=O)c2c1 | nt | nt | nt | nt | 1.7% | nt
COc1ccc(CCNC(=O)CCc2c(C)nc3cc(-c4ccc(Cl)cc4)nn3c2C)c(OC)c1 | 5.1% | -27.6% | 26.3% | -74.3% | 0.6% | 2µM*
Cc1nc2nc(-c3ccc(Cl)cc3Cl)nn2c(C)c1CCC(=O)Nc1ccc(F)cc1 | 0.3% | -3.2% | 8.9% | -80.3% | 8.2% | 7.94µM*
CCN(CC)c1ccc2c(O)c(C=Nc3ccc(CC(=O)O)c(-c4c5c(nc6ccccc46)CCC(C(=O)NN)C5)c3)c(=O)oc2c1 (centres undefined) | nt | nt | nt | nt | 5.2% | nt
CC(C)c1ccc(CNC(=O)c2ccc(N3CCCC3)c(NC(=O)NCc3ccccc3)c2)cc1 | 0.0% | ? | -20.9% | -19.4% | -17.6% | 25.1µM*
COc1ccc(CCNC(=O)c2cc3c(-c4ccc(OC)c(OC)c4)nn(C)c3s2)cc1OC | -8.5% | ? | 17.0% | -45.6% | 31.6µM* | -18.8%
COc1cc(C2CC(=O)c3c([nH]c(C(=O)OC4CCCC4)c3C)C2)cc(OC)c1OC (centres undefined) | -3.6% | ? | -15.5% | -54.0% | -28.6% | 4.47µM*
COc1cccc(C(=O)NC(c2ccc(Cl)cc2)c2cc(Cl)c3cccnc3c2O)c1 (centres undefined) | -2.5% | 4.59µM* | 5.01µM* | -43.7% | -5.7% | ?
Cc1ccc(-n2c(C)cc(/C=C(\C#N)C(=O)Nc3ccc(C)c(C)c3)c2C)cc1 | 1.2% | -10.3% | -1.2% | -8.8% | -7.8% | -5.9%
Cc1nnc(N2CCC(C(=O)NCCc3ccccc3Cl)CC2)c2nn(-c3ccccc3)c(C)c12 | -8.3% | ? | 35.5µM* | -36.6% | -3.8% | ?
Cc1nn(C(C)C(=O)NC2CCC(C)CC2)c(=O)c2c1sc1ccccc12 (centres undefined) | 2.07µM* | ? | 6.9% | -5.0% | -4.8% | -2.0%
Cc1ccc(C(=O)Nc2noc3ccccc23)cc1 | nt | nt | nt | nt | 0.3% | nt
O=C(Nc1cc(Cl)cc(Cl)c1)c1ccc(F)c(S(=O)(=O)NCc2ccccc2Cl)c1 | 1.9% | ? | ? | -31.9% | ? | ?
Cc1ccc(C)c(NC(=O)c2nc(S(=O)(=O)Cc3ccc(F)cc3)ncc2Cl)c1 | 2.07µM* | 7.61µM* | ? | -86.0% | 3.2% | ?
Cc1ccc(Nc2c(-c3ccc(N(C)C)cc3)nc3ccccn23)cc1 | -6.6% | -14.3% | -13.5% | 2µM* | ? | 72.3%
CCOc1ccc(CCNC(=O)c2cc3c(-c4ccc(OC)c(OC)c4)nn(C)c3s2)cc1OCC | -5.8% | ? | -21.6% | -51.5% | ? | ?
COc1ccc(-c2cc(C(F)(F)F)nc(S(=O)(=O)CCCC(=O)Nc3ccccc3C(F)(F)F)n2)cc1OC | 18.5µM* | ? | ? | -93.7% | -7.4% | ?
Cc1ccc(C)c(Nc2nc3nonc3nc2Nc2cccc(C)c2C)c1 | -9.3% | ? | ? | -88.4% | ? | ?
SMILES | mTORC1 inh | PMP22 txn | S16 viability | HTT-AS promoter | FH mod | HTT promoter inh
CCOC(=O)c1ccc(N2C(=O)c3n[nH]c(-c4ccco4)c3C2c2ccc(C)cc2)cc1 (centres undefined) | ? | ? | -8.5% | -58.8% | ? | ?
COC1CCCC/C(C)=C/C2C=C(C)C(C)C3C(CC(C)C)NC(=O)C23C(=O)C1 (centres undefined) | nt | nt | nt | nt | 0.0%[53.3 µM] | nt
Cc1cc(-c2ccc(/C=C3\SC(=Nc4ccc(Cl)c(C(=O)O)c4)NC3=O)o2)c([N+](=O)[O-])cc1C | nt | nt | nt | nt | 25.1µM* | nt
COc1cc(-c2nc3sccn3c2Nc2c(C)cccc2C)ccc1O | 3.1% | -37.5% | 2.5% | -3.9% | 15.8µM* | -2.4%
CCCN1CCN(c2ncnc3sc(C(=O)Nc4ccc(OC(F)(F)F)cc4)c(C)c23)CC1 | 16.5µM* | ? | ? | 0.3% | ? | -20.8%
Cc1cc(C)c2c(N)c(C(=O)NCc3ccc(Cl)cc3)sc2n1 | nt | nt | nt | nt | -6.7% | nt
O=C(NCc1cccs1)c1cc2nc(-c3ccco3)cc(C(F)(F)Cl)n2n1 | nt | nt | nt | nt | -6.3% | nt
Cc1oc(-c2ccc(C(=O)NCc3ccccc3Cl)cc2)nc1CN1CCc2ccccc21 | -25.8% | -49.6% | 0.5% | -34.4% | -13.5% | 14.1µM*
CCN(c1ccccc1)S(=O)(=O)c1ccc2[nH]cc(C(=O)NC3CCCCC3)c(=O)c2c1 | -0.5% | ? | -23.5% | -39.5% | -18.3% | ?
COc1ccccc1C(=O)N1c2ccccc2C(C)(c2ccc(Cl)cc2)CC1(C)C (centres undefined) | ? | ? | 0.6% | -50.1% | -9.8% | 25.1µM*
CSc1nc(N)c2ncn([C@@H]3O[C@H](COP(=O)(O)OP(=O)(O)OP(=O)(O)O)C(O)[C@H]3O)c2n1 (some centres undefined) | nt | nt | nt | nt | -2.9%[53.3 µM] | nt
O=C1NC(=O)/C(=C\c2ccc3nccc(-c4ccncc4)c3c2)S1 | nt | nt | nt | nt | 25.1µM* | nt
O=C1NC(=O)/C(=C/c2ccc3nccnc3c2)S1 | nt | nt | nt | nt | -19.1%[53.3 µM] | nt
